Here are results for nine compounds from PubChem BioAssay (NCI).

Common to all, as to test: NCI-60 one-dose screen, 48 h (100 = growth as untreated, 0 = no growth, -100 = all killed)
Common to all, as to conditions: 10 µM unless noted

Assay [1] relates to SK-MEL-2 melanoma.
In assay [2] the test system is EKVX NSCLC.
The subject of assay [3] is SN12C renal.
Assay [4] relates to UO-31 renal.
The subject of assay [5] is TK-10 renal.
For assay [6], the system named is ACHN renal.
Assay [7] has as its system A498 renal.
The subject of assay [8] is CCRF-CEM leukemia.
The test system of assay [9] is RPMI-8226 leukemia.
Assay [10] relates to OVCAR-8 ovarian.
Assay [11] concerns OVCAR-5 ovarian.
The test system of assay [12] is OVCAR-4 ovarian.
The test system of assay [13] is SK-OV-3 ovarian.
Assay [14] relates to IGROV1 ovarian.
In assay [15] the test system is HS 578T breast.
The subject of assay [16] is NCI/ADR-RES ovarian.
Assay [17] has as its system MOLT-4 leukemia.
For assay [18], the system named is OVCAR-3 ovarian.
Assay [19] has as its system SR leukemia.

Structures are written as SMILES. Compounds without any hit were thinned out: in the full panel of roughly 83,000, 20% have a hit.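 Single-dose data. Exposure time 48 hours. Values below 10 considered active.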 A number with no mark means an inactive call. Activity calls are given as the source filed them.

As to `CCCc1nn2c(CCC(=O)c3nc4ccc([N+](=O)[O-])cc4[nH]3)nnc2s1`, the growth in [1] is 87.5%; in assay [2] it was 95.6%; in assay [3], 101%; in [4], 80.7%; in [5], 133%; in assay [6], 102%. The growth in [7] is 123%; in [8], 109%; in assay [9] it was 133%; in assay [10] it was 109%; in assay [11], 97.5%; in assay [12] it was 100%. In addition, the growth in assay [13] is 110%; in assay [14], 101%; in [15], 91.1%; in assay [16] it was 104%.
Consider `COc1ccc2c(c1)nnc1c3cccnc3[nH]c21`, for which the growth in assay [1] is -13.2% (active); in assay [2] it was 34.2%; in assay [3], -22.2% (active); in assay [4], -74.1% (active); in assay [5], 11.8%; in [6] it was -10.2% (active). The growth in assay [7] was 40.3%; in assay [8], -0.9% (active); in [17], -21.6% (active); in assay [9], -41.9% (active); in assay [10], 3.13% (active); in [11], 36.1%. Besides, the growth in assay [12] was 14.8%; in assay [13], 19%; in assay [18], -51.1% (active); in assay [15], -24.5% (active); in [16], 13.8%.
With `CCC(C)Nc1ccc(N)cc1` (stereo not given), the growth in [1] is 7.8% (active); in [2] it was 8.66% (active); in [3], 10.5%; in assay [4] it was -2.85% (active); in [5] it was 45.4%; in assay [6] it was 46%. The growth in assay [7] was 91.9%; in assay [8] it was 12.8%; in assay [17] it was -13.7% (active); in [9], -25.4% (active); in assay [11], 74%; in [12], -4.82% (active). Moreover, the growth is 38.5% in assay [13], 78.9% in assay [15] and 70.6% in [16].
In the case of `O=C1OC(c2ccc(-c3ccccc3)cc2)=C/C1=C/C=C/c1ccccc1`, the growth in assay [1] is 114%; in [2], 102%; in assay [3], 99.9%; in assay [4], 80%; in assay [5], 107%; in assay [6], 102%. Besides, the growth in assay [7] is 84.4%; in assay [8] it was 24.2%; in [17], 98.5%; in [19], 98.3%; in assay [10], 103%; in [11] it was 91.3%. For the same compound, the growth is 95% in assay [12], 102% in assay [13], 99% in assay [14] and 86.9% in assay [15].
Regarding `CCC1CN2C(=N1)c1ccccc1-c1cc(Cl)ccc12` (stereo not given), the growth in assay [1] was -14.9% (active); in [2] it was 22.9%; in assay [3] it was 18.5%; in assay [4], -43% (active); in [5], 34.7%; in assay [6] it was 2.38% (active). The growth was 56.9% in assay [7]; 13.4% in assay [8]; -24.8% (active) in [17]; -9.43% (active) in [9]; -5.17% (active) in assay [10]; 35.6% in assay [11]. Further, the growth in [12] is 26.6%; in assay [13] it was 29.6%; in [18], 20.4%; in assay [15], 89.1%; in assay [16] it was 21.3%.
As to `Cc1cc(NCCN(C(C)C)C(C)C)nc(/N=C(\N)Nc2ccc(Cl)c(C(F)(F)F)c2)n1`, the growth in assay [1] is -89.4% (active); in [2], -17.5% (active); in assay [3] it was -45.6% (active); in assay [4], -90.9% (active); in assay [5] it was -80.6% (active); in [6] it was -81.1% (active). In addition, the growth in assay [7] was -88.8% (active); in assay [8] it was -68% (active); in assay [17], -69.2% (active); in assay [9], -65.7% (active); in assay [10], -79.2% (active); in assay [11], -55.5% (active). Moreover, the growth in assay [12] is -68.2% (active); in assay [13] it was -82% (active); in [15] it was -48.5% (active); in assay [16], -41.1% (active).
Take `COc1cc(/C=C/C(=O)c2c(C)[n+]([O-])c3ccccc3[n+]2[O-])ccc1O`: the growth in assay [1] is 83.8%; in assay [2], 84.5%; in assay [3] it was 101%; in [4], 80.4%; in [5], 55.9%; in [6], 95.4%. Besides, the growth in [7] is 101%; in assay [8] it was 124%; in [17], 126%; in assay [9] it was 104%; in assay [10], 89.4%; in assay [11] it was 110%. The growth was 155% in assay [12]; 97.8% in assay [13]; 61.4% in [14]; 99.4% in [15]; 104% in assay [16].
As to `C=C1C(=O)O[C@H]2[C@H]1CC/C(COC(=O)c1cc(OC)c(OC)c(OC)c1)=C\CC[C@@]1(C)O[C@@H]21`, the growth in assay [1] was -39.4% (active); in assay [2] it was -70.6% (active); in assay [3] it was -5.94% (active); in [4], -99% (active); in assay [5], -64.4% (active); in assay [6], -87.7% (active). In addition, the growth in assay [7] was 59.8%; in [8], -22% (active); in assay [17], -14.8% (active); in [19], -13.2% (active); in [10], -45.7% (active); in assay [11], -12.4% (active). For the same compound, the growth is 20.1% in [12]; 97.6% in assay [13]; -8.27% (active) in assay [14]; -69.8% (active) in assay [18]; 32.9% in assay [15]; 10.9% in [16].
In the case of `C=CCn1c(SCC(=O)Nc2ccc(/C(C)=N\O)cc2)nnc1-c1cc(-c2ccc(OC)cc2)nc2ccccc12`, the growth is 22.3% in [1]; 42.5% in [2]; 44.4% in assay [3]; 14.7% in assay [4]; 37.5% in assay [5]; 28.9% in [6]. Besides, the growth in assay [7] is 38.7%; in assay [8] it was 15%; in [17], 1.81% (active); in assay [19], 33.8%; in [10], 15.3%; in [11], 79.4%. For the same compound, the growth in assay [12] was 53%; in assay [13], 52.8%; in [14], 11.1%; in assay [18], 37%; in assay [15] it was 46%; in assay [16] it was 13.7%.
